The record followed here is PubChem BioAssay (NCATS).

The nature of test [1]: BET inhibitor-based combinations targeting novel dependencies in MECOM-rearranged (r) AML: SET-2 cell line (AID 2202231). Also: nearly all actives have a fitted effect of over 35% in size.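 As to viability: plate controls were DMSO treated cells for no effect and wells without cells for full effect.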 Conditions: SET-2 AML cells viability, CellTiter-Glo luminescence, 48 h; viability: stronger effect = lower value, concentration not given here. In outline: (§1)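 Luminescent ATP readout (CellTiter-Glo) after 48 hr drug exposure gives viability. Curves span 11 concentrations and are normalized to DMSO and empty wells. Activity is reported as area under the curve and its Z-transform within each cell line.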

A short description of test [2]: BET inhibitor-based combinations targeting novel dependencies in MECOM-rearranged (r) AML: OCI-AML3 cell line (AID 2202232). Also: nearly all actives have a fitted effect of over 35% in size. Conditions: Potency: OCI-AML3 viability. An outline of the steps: as §1
Test [3] is described as follows: BET inhibitor-based combinations targeting novel dependencies in MECOM-rearranged (r) AML: MV-4-11 cell line (AID 2202233). Also: nearly all actives have a fitted effect of over 45% in size. An outline of the steps: (§2)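 Luminescent ATP readout (CellTiter-Glo, 15 min at room temperature) after 48 hr drug exposure gave viability. Dose-response curves, normalized to DMSO and empty-well controls, were summarized as area under the curve and its mean-centred Z-score.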

Test [4] is described as follows: BET inhibitor-based combinations targeting novel dependencies in MECOM-rearranged (r) AML: HNT-34 cell line (AID 2202234). Also: nearly all actives have a fitted effect of over 35% in size. In outline:
as §2

Test [5] is described as follows: BET inhibitor-based combinations targeting novel dependencies in MECOM-rearranged (r) AML: UCSD-AML1 cell line (AID 2202235). Also: nearly all actives have a fitted effect of over 40% in size. An outline of the steps:
as §2

The nature of test [6]: BET inhibitor-based combinations targeting novel dependencies in MECOM-rearranged (r) AML: AML-191 cell line (AID 2202236; also: nearly all actives have a fitted effect of over 35% in size). In outline: as §1
Test [7] is described as follows: BET inhibitor-based combinations targeting novel dependencies in MECOM-rearranged (r) AML: AML-194 cell line (AID 2202237; also: nearly all actives have a fitted effect of over 40% in size). In outline:
as §1

Molecules are shown by their SMILES. Several values for one entry are separate records, joined by “and”; a condition that tells them apart may be missing. Identical values can stand only once. Inconclusive results are not listed. The source holds several records for some structures; these can differ, active in one and inactive in another. Activity calls are given as the source filed them. Calls follow the shape of the dose curve; as a rule, active = well fitted curve in the direction sought with a large enough effect; inconclusive = small, poorly fitted or top-dose-only effect, or another doubt; inactive = no such curve, though single readings can be large; an effect the other way counts as inactive or inconclusive. Non-standard residues stand in square brackets, D forms with d. Residues, ends and D or L forms follow the SMILES beside them. *: point of attachment. Benzoyl(4-tBu) = CC(C)(C)c1ccc(C(=O)*)cc1; Lys(Et2) = CCN(CC)CCCC[C@H](N)C(=O)O
Potency is read from the fitted curve at half-maximal effect.

As for `NC(CC1c2ccccc2Oc2ccccc21)(C(=O)O)C1CC1C(=O)O` (centres undefined), the viability in test [1] is 118% (inactive). The Potency entry in test [2], in test [3], in test [4], in test [5], in test [6] and in test [7] was “inactive” each time.
With `C[C@@H]1C[C@H](N)C[C@H](c2ccncc2NC(=O)c2ccc(F)c(-c3c(F)cccc3F)n2)C1`, the Potency in test [1] is 18.6 µM (active); in test [2], 16.6 µM (active); in test [3], 5.25 µM (active); in test [4], 5.25 µM (active); in test [5], 132 nM (active); in test [6], 10.5 µM (active). In addition, in test [7], the Potency is 5.9 µM (active).
On to `CCCCCCCCCCCCCCCCCCCCCCO`, for which, in test [1], the viability is 112% (inactive). The Potency result in test [2], in test [3], in test [4], in test [5], in test [6] and in test [7] was “inactive” each time.
`CC(C)[C@H]1C(=O)N[C@@H](CCCN=C(N)N)C(=O)NCC(=O)N[C@@H](CC(=O)O)C(=O)N[C@H](Cc2ccccc2)C(=O)N1C`: the viability in test [1] is 124% (inactive). Moreover, the Potency result in test [2], in test [3], in test [4], in test [5], in test [6] and in test [7] was “inactive” each time.
Consider `CC[C@@H]1[C@H](F)C(=O)N[C@@H]1COc1nccc2cc(C(N)=O)c(OC)cc12`, for which the Potency in test [1] is 14.8 µM (active); in test [2], 14.8 µM (active); in test [3] it was 8.33 µM (active); in test [4], 11.8 µM (active); in test [5], 20900 nM (active); in test [6] it was 14.8 µM (active). In test [7], the Potency was 20.9 µM (active).
For `CCN(CC)CCCC[C@H](NC(=O)[C@H](CC(C)C)NC(=O)[C@H](C)NC(=O)[C@H](Cc1ccccc1)NC(=O)c1ccc(C(C)(C)C)cc1)C(=O)N[C@@H](CO)C(=O)OC` ({Benzoyl(4-tBu)}-FAL[Lys(Et2)]S-OMe), the viability in test [1] was 71.5% (inactive). Besides, the Potency entry in test [2], in test [3], in test [4], in test [5], in test [6] and in test [7] was “inactive” throughout.
Consider `CC(C)(O)c1coc(S(=O)(=O)NC(=O)Nc2c3c(cc4c2CCC4)CCC3)c1`, for which the viability in test [1] is 126% (inactive). The Potency entry in test [2], in test [3], in test [4], in test [5], in test [6] and in test [7] was “inactive” in each case.
Turning to `CCC1=C[C@@H]2CN(C1)Cc1c([nH]c3ccccc13)[C@@](C(=O)OC)(c1cc3c(cc1OC)N(C)[C@H]1[C@@](O)(C(=O)OC)[C@H](OC(C)=O)[C@]4(CC)C=CCN5CC[C@]31[C@@H]54)C2`, the Potency was 7.23 µM (active) in test [1]; 0.257 µM (active) in test [2]; 0.323 µM (active) in test [3]; 0.229 µM (active) in test [4]; 407 nM (active) in test [5]; 0.645 µM (active) in test [6]. For the same molecule, the Potency in test [7] was 0.645 µM (active).
Regarding `CCCc1nc(C)c2c(=O)[nH]c(-c3cc(S(=O)(=O)N4CCN(CC)CC4)ccc3OCC)nn12`, in test [1], the viability is 114% (inactive). In test [2], the Potency was 3.72 µM (active). Besides, the Potency entry in test [3], in test [4], in test [5], in test [6] and in test [7] was “inactive” in each case.
On to `CCc1c(-c2ccccc2C)nc2c(C#N)c[nH]n2c1=O`, for which the viability in test [1] was 112% (inactive) and 125% (inactive). Moreover, the Potency entry in test [2], in test [3], in test [4], in test [6] and in test [7] was “inactive” throughout. For the same molecule, the Potency in test [5] was 1.2 nM (active) and inactive.
With `CCN(CC)CCNC(=O)c1c(C)[nH]c(/C=C2/C(=O)Nc3ccc(-c4csc(-c5ccccc5)n4)cc32)c1C`, the Potency in test [1] was 9.34 µM (active); in test [2], 18.6 µM (active); in test [3] it was 1.18 µM (active); in test [4], 26.3 µM (active); in test [5], 9340 nM (active); in test [6], 7.42 µM (active). The Potency in test [7] was 7.42 µM (active).
For the molecule `COC(=O)c1ccc([C@H]2c3[nH]c4ccccc4c3C[C@H](C(=O)OC)N2C(=O)CCl)cc1`, the Potency in test [1] is 0.0934 µM (active); in test [2], 0.105 µM (active); in test [3] it was 0.833 µM (active); in test [4] it was 0.0934 µM (active); in test [5], 166 nM (active); in test [6] it was 0.132 µM (active). The Potency in test [7] is 0.105 µM (active).
As to `O=C(CCCCCCNC(=O)c1cnc(N(c2ccccc2)c2ccccc2Cl)nc1)NO`, the Potency in test [1] was 9.34 µM (active); in test [2] it was 7.42 µM (active); in test [3], 3.72 µM (active); in test [4], 9.34 µM (active); in test [5], 9340 nM (active); in test [6], 7.42 µM (active). Moreover, the Potency in test [7] was 10.5 µM (active).
Consider `CC(C)(NS(=O)(=O)c1ccc2c(Cl)cnc(N=C(N)N)c2c1)C(=O)O`, for which, in test [1], the viability is 117% (inactive). The Potency entry in test [2], in test [3], in test [4], in test [5], in test [6] and in test [7] was “inactive” in each case.
With `CC(=O)N[C@H]1CSSC[C@@H](C(N)=O)NC(=O)[C@H](C(C)C)NC(=O)[C@H](C)NC(=O)[C@H](Cc2cnc[nH]2)NC1=O`, the viability in test [1] was 113% (inactive). Further, the Potency entry in test [2], in test [3], in test [4], in test [5], in test [6] and in test [7] was “inactive” throughout.
For the molecule `Cc1[nH]cnc1CN1CCN(C(=O)N[C@@H](CC(C)C)C(=O)O)[C@@H](Cc2ccccc2)C1=O`, the viability in test [1] was 123% (inactive). The Potency in test [2] was 6.61 µM (active). The Potency entry in test [3], in test [4], in test [5], in test [6] and in test [7] was “inactive” throughout.
For `N[C@@H]1CN(c2c(F)cc3c(=O)c(C(=O)O)cn([C@@H]4C[C@@H]4F)c3c2Cl)CC12CC2`, the viability in test [1] is 105% (inactive). The Potency result in test [2], in test [3], in test [4], in test [5], in test [6] and in test [7] was “inactive” in each case.
